# Data reported in PubChem BioAssay (NCATS).
# Results filed as inconclusive are left out. Activity calls are given as the source filed them. Calls come from the whole dose curve; as a rule, active = well fitted inhibition curve with a large enough effect; inconclusive = small, poorly fitted or top-dose-only effect; inactive = flat fitted curve, though single readings scatter.
# Assay: Drug repurposing screens with cells derived from glioblastoma tumor samples (AID 1345199); note: nearly all actives have a fitted effect of over 40% in size
# Conditions: GBM patient neurospheres viability, ATP luminescence, 48 h
# Protocol: CD133+ cells were isolated from GBM patient biopsies and cultured as neurospheres. Neurospheres from four patients were used to screen the NCATS pharmaceutical collection (NPC) library of approved drugs and bioactive compounds. […] The neurospheres were incubated with drugs for 48 hours in 1536-well format, then assayed with an ATP content cell viability assay. […] These hits were cherry picked to confirm activity in the four original GBM lines screened plus three other slower growing GMB lines (unable to yield enough cells for a full primary screen). Variable activities of the confirmed primary hits in the different GBM patient lines were observed. The patient line 206 responded to the greatest number of compounds and line 923 responded to the least amount of active compounds.
# [1] = at 21.2 µM (top of the series), tumour line B
# [2] = at 21.3 µM (top of the series), tumour line A
# [3] = at 45.9 µM (top of the series), tumour line B
# [4] = at 45.9 µM (top of the series), tumour line D
# [5] = at 46.1 µM (top of the series), tumour line C
# [6] = at 46 µM (top of the series), tumour line A
# % is set by controls: 0 for no effect and ±100 for the full control effect; potency is the fitted concentration of half-maximal effect.
compound,measurement,setting,value
Nc1cc(C(Cl)=C(Cl)Cl)c(S(N)(=O)=O)cc1S(N)(=O)=O,"activity, negative = cell killing","at 20 µM (top of the series), tumour line C",-2.9% (inactive)
same,"activity, negative = cell killing",[1],-5.37% (inactive)
same,"activity, negative = cell killing","at 21.2 µM (top of the series), tumour line D",-20.2% (inactive)
same,"activity, negative = cell killing",[2],-22% (inactive)
same,"activity, negative = cell killing",[3],-15.5% (inactive)
same,"activity, negative = cell killing",[4],2.04% (inactive)
same,"activity, negative = cell killing",[5],10.7% (inactive)
N=C(N=C(N)N)N1CCOCC1,"activity, negative = cell killing",[1],4.28% (inactive)
same,"activity, negative = cell killing",[2],-14.6% (inactive)
N=C(N)c1ccc2cc(OC(=O)c3ccc(N=C(N)N)cc3)ccc2c1,"activity, negative = cell killing",[3],-0.17% (inactive)
same,"activity, negative = cell killing",[4],-17% (inactive)
same,"activity, negative = cell killing",[5],10% (inactive)
Nc1ccc(S(N)(=O)=O)cc1,"activity, negative = cell killing",[3],-13.5% (inactive)
same,"activity, negative = cell killing",[4],-7.18% (inactive)
same,"activity, negative = cell killing",[6],-12.5% (inactive)
same,"activity, negative = cell killing",[5],10.5% (inactive)
c1ccc2[nH]c(-c3cscn3)nc2c1,"activity, negative = cell killing",[3],-26.3% (inactive)
same,"activity, negative = cell killing",[5],7.08% (inactive)
Nc1ncn([C@H]2C[C@H](O)[C@@H](CO)O2)c(=O)n1,"activity, negative = cell killing",[3],-23% (inactive)
same,"activity, negative = cell killing",[4],-5.51% (inactive)
same,"activity, negative = cell killing",[6],-24.9% (inactive)
same,"activity, negative = cell killing",[5],-19.7% (inactive)
O=C(O)c1cccnc1Nc1cccc(C(F)(F)F)c1,"activity, negative = cell killing",[3],-15.9% (inactive)
same,"activity, negative = cell killing",[4],-4.12% (inactive)
O=P(O)(O)C(O)(Cn1ccnc1)P(=O)(O)O,"activity, negative = cell killing",[3],-3.43% (inactive)
same,"activity, negative = cell killing",[4],-0.668% (inactive)
same,"activity, negative = cell killing",[6],-16.2% (inactive)
same,"activity, negative = cell killing",[5],-7.84% (inactive)
Cc1c(OCC(F)(F)F)ccnc1CS(=O)c1nc2ccccc2[nH]1 (stereo unspecified),"activity, negative = cell killing",[3],-26% (inactive)
same,Potency,tumour line A,10 µM (active)
Cc1cccc(C)c1OCC(=O)N[C@@H](Cc1ccccc1)[C@@H](O)C[C@H](Cc1ccccc1)NC(=O)[C@H](C(C)C)N1CCCNC1=O,"activity, negative = cell killing",[3],-15.7% (inactive)
same,"activity, negative = cell killing",[4],-27.5% (inactive)
same,"activity, negative = cell killing",[5],-29% (inactive)
same,Potency,tumour line A,10 µM (active)
CN1CCC(=C2c3ccccc3CCc3sccc32)CC1,"activity, negative = cell killing",[5],4.48% (inactive)
same,Potency,tumour line A,3.98 µM (active)
same,Potency,tumour line D,12.6 µM (active)
Cc1ccc(NC(=O)c2ccc(CN3CCN(C)CC3)cc2)cc1Nc1nccc(-c2cccnc2)n1,"activity, negative = cell killing",[5],17.6% (inactive)
same,Potency,tumour line A,12.6 µM (active)
same,Potency,tumour line B,20 µM (active)
same,Potency,tumour line D,12.6 µM (active)
